Measurements published in ChEMBL document CHEMBL3988442, “University of Dundee, Small-Polar-MMV Screening Library” (2021).

target: AMP-activated protein kinase, AMPK (Homo sapiens) (UniProt P54646+O43741+P54619+Q9UGJ0+Q9Y478+Q13131+Q9UGI9); assay: AMP-dependent Kinase enzyme assay. An in vitro enzyme assay that detects ADP turnover that is directly proportional to AMPK activity. This uses naive AMPK that is activated during the assay with MK-8722; format: functional; design: scale not given: direction of the effect not stated beside the values; settings: 30 µM

Row | SMILES | Percent Effect [%]
1 | C[C@@H]1CN(c2ccc(Cl)cn2)C[C@]1(C)O | -1.99
2 | CC(C)Cc1noc(CN(C)C2CCS(=O)(=O)C2)n1 (stereo unspecified) | -4.29
3 | COC(=O)N1CCCCC1C(=O)N1CCN(c2ncccc2C)CC1 (stereo unspecified) | -4.85
4 | COc1cccc(OCC2CCCN(c3cc(C(N)=O)ccn3)C2)c1 (stereo unspecified) | 4.97
5 | COc1ncc(NCc2ccc(C#N)cc2)cc1C(N)=O | 2.92
6 | O=C(CCn1ccnc1)N1CCCC(n2cncn2)C1 (stereo unspecified) | 11.8
7 | CN(C)CCN(C)C(=O)c1cn(CC2CCCCC2)nn1 | 10.7
8 | COc1ccc(C)cc1CN(C)CC(N)=O | -2.2
9 | CO[C@H]1CN(Cc2c(C)ccc3ncccc23)CC[C@H]1N | 1.31
10 | Cn1ccnc1CNC(=O)c1cncc(C2CCNCC2)n1 | 1.13
11 | CN(Cc1ccccc1)S(=O)(=O)N1C[C@@H](C(=O)O)[C@H](C2CC2)C1 | 3.92
12 | CN1CCOC(CNCC(=O)NCCCc2ccccc2)C1 (stereo unspecified) | -10
13 | CN(C)c1cc2c(nn1)CCN(C(=O)c1ccc(-n3cccn3)nc1)C2 | 2.65
14 | COC(=O)NCC(=O)N1CCC(c2cc3ccccc3[nH]2)CC1 | 6.03
15 | CC(NCc1nnc2n1CCCC2)c1nc(-c2cccs2)no1 (stereo unspecified) | -0.613
16 | CCn1nc(C(C)C)cc1C(=O)NCC1CCCN(c2ccccn2)C1 (stereo unspecified) | 6.64
17 | Cc1c(NC(=O)NC(C)CCO)cccc1OC1CCCC1 (stereo unspecified) | -7.69
18 | COC(=O)CSCc1noc(-c2ccc(Cl)cc2)n1 | -9.28
19 | Clc1ccc(COCC2CCN(Cc3ccccn3)CC2)cc1 | 4.9
20 | Cc1nnc(CN(C)CC(=O)NC(C)(C)c2ccc(F)cc2)n1C | 6.43
21 | N#Cc1cccnc1N1CCC(Nc2ccccc2)C1 (stereo unspecified) | 4.61
